In PubChem BioAssay:
Active and inactive are the calls of the source. No rule for the calls is given here.

These compounds were tested against Pantothenate synthetase (Mycobacterium tuberculosis (strain ATCC 25618 / H37Rv)) (UniProt P9WIL5) (assay: Recombinant Mtb pantothenate synthetase (PanC) inhibitors, coupled enzyme, confirmatory (AID 375;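 also: 0% = full reaction with vehicle and 100% = no enzyme background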)). Conditions: coupled enzyme assay; at 10 µM, stronger effect = higher value.
Sequence of Pantothenate synthetase (Mycobacterium tuberculosis (strain ATCC 25618 / H37Rv)) (P9WIL5 whole entry, looked up): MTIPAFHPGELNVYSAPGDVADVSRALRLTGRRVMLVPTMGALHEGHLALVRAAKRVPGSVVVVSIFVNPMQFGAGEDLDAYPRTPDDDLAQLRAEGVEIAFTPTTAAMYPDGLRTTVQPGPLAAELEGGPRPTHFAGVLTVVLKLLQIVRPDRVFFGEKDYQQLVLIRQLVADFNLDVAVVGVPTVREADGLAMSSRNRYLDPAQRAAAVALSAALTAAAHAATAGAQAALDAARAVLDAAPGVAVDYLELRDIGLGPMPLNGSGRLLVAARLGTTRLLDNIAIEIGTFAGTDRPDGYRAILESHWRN

SMILES | inhibition
CC(C)CCNC(=O)NC(=O)COc1ccccc1C#N | 4% (inactive)
CCOc1cc(C2NC(=O)NC(O)(C(F)(F)F)C2C(=O)c2ccccc2)ccc1OC (stereo not given) | 3% (inactive)
Nn1c(SCC(=O)Nc2ccc(S(=O)(=O)N3CCCC3)cc2)nnc1C(F)(F)F | 0% (inactive)
Cc1ccc(S(=O)(=O)N2CCN(C(=O)c3cc(=O)[nH]c4ccccc34)CC2)c(C)c1 | 3% (inactive)
Cc1cc(C(=O)Nc2ccc(S(=O)(=O)Nc3onc(C)c3C)cc2)cs1 | 4% (inactive)
CCn1cc(C(=O)NCCC2=CCCCC2)c(=O)c2cc(S(=O)(=O)N(C)C)ccc21 | 0% (inactive)
CCNC(=O)N(C(=O)NCC)n1c(C)nnc1C | 0% (inactive)
O=C1CCCCCC1C1(O)C(=O)Nc2ccccc21 (stereo not given) | 7% (inactive)
CC(C)c1ccc(-c2nc(N3CCCCC3)[nH]c(=O)c2C#N)cc1 | 5% (inactive)
CC(=O)N1C(=O)c2cccc3cccc(c23)C(=O)N1C(C)=O | 0% (inactive)
Cc1c(C(=O)OC(C)C)[nH]c2c1C(=O)CCC2 | 0% (inactive)
O=C(OCCCN1CCCC1)C1(c2ccccc2)CCCC1 | 1% (inactive)
NNC(=O)c1ccncc1 | 0% (inactive)
COc1ccc(CC(=O)Nc2ccc(OC)c(NC(=O)c3ccco3)c2)cc1 | 7% (inactive)
c1ccc(-n2ncc3c(NCc4cccs4)ncnc32)cc1 | 0% (inactive)
CC(C)OC(=O)c1cc(NC(=O)C2C3CCC(O3)C2C(=O)O)cc(C(=O)OC(C)C)c1 (stereo not given) | 0% (inactive)
Cc1oc(-c2ccccc2)cc1C(N)=O | 0% (inactive)
O=S(=O)(Nc1ccccn1)c1ccc(Oc2ccccc2)cc1 | 1% (inactive)
O=C(CCn1c(=O)c2sccc2n(CC(=O)NCc2ccco2)c1=O)NCc1ccccc1 | 3% (inactive)
Cn1cc(Br)c(C(=O)NC2CCCCC2)n1 | 4% (inactive)

SMILES | inhibition
O=C(CN1CCN(Cc2ccc(F)cc2Cl)C1=O)NCCCN1CCOCC1 | 0% (inactive)
COCCn1c(C23CC4CC(CC(C4)C2)C3)n[nH]c1=S | 0% (inactive)
COc1cc(S(=O)(=O)NC2CCCCC2)ccc1Cl | 1% (inactive)
COc1ccc(-c2cc(C(F)F)n3ncc(C(=O)NCC4CCCO4)c3n2)cc1 (stereo not given) | 4% (inactive)
O=c1c2ccc(-c3nnc4n3-c3ccccc3SC4)cc2nc2n1CCCCC2 | 0% (inactive)
CCC(=O)Nc1ccc(Cl)c(NC(=O)C(C)C)c1 | 3% (inactive)
Cn1cccc1-c1nc2ccc(NC(=O)c3ccco3)cc2[nH]1 | 6% (inactive)
COC(=O)c1cn(NC(=O)c2cccnc2)c(=O)c2ccccc12 | 0% (inactive)
CCn1c(SCC(=O)NC)nnc1C(C)C | 2% (inactive)
COc1ccc2cc(CN(Cc3ccco3)C(c3nnnn3C3CCCCC3)C(C)C)c(=O)[nH]c2c1 (stereo not given) | 5% (inactive)
CCOc1ccc(OCCCCN(C)C)cc1 | 2% (inactive)
CC(c1ccco1)N(C(=O)COc1ccc(Cl)cc1Cl)c1ccccn1 (stereo not given) | 4% (inactive)
CCOc1ccccc1-n1nnnc1SCC(=O)Nc1cc2oc3ccccc3c2cc1OC | 0% (inactive)
CCN(CC)S(=O)(=O)c1ccc2c(c1)c(=O)c(C(=O)NCCOC)cn2C | 1% (inactive)
COc1ccc(-c2nc3c(n2O)CCC/C3=N\O)cc1 | 0% (inactive)
COc1cccc(OC)c1C(=O)N1CCOCC1 | 12% (inactive)
CCSC1=NCN(CCCC(=O)O)CN1 | 0% (inactive)
CCOC(=O)c1sc2ncn(/N=C/N(C)C)c(=O)c2c1C | 8% (inactive)
CN1CCc2nc(SCC(=O)Nc3ccc(F)cc3)c(C#N)cc2C1 | 8% (inactive)
CCOC(=O)c1ccccc1NC(=O)c1ccc(NS(C)(=O)=O)cc1 | 0% (inactive)
